Screening data from PubChem.
Mdm2-MdmX inh – inhibitors of human Mdm2/MdmX interaction | SaOS-2 split-luciferase Mdm2/MdmX complementation, luminescence | inhibition, % at 8 µM | hit rate 3% among 330,000 | AID 485346;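 active = inhibition of at least 50% at 8 µM in the primary screen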
Target sequence (O15151 whole entry, looked up): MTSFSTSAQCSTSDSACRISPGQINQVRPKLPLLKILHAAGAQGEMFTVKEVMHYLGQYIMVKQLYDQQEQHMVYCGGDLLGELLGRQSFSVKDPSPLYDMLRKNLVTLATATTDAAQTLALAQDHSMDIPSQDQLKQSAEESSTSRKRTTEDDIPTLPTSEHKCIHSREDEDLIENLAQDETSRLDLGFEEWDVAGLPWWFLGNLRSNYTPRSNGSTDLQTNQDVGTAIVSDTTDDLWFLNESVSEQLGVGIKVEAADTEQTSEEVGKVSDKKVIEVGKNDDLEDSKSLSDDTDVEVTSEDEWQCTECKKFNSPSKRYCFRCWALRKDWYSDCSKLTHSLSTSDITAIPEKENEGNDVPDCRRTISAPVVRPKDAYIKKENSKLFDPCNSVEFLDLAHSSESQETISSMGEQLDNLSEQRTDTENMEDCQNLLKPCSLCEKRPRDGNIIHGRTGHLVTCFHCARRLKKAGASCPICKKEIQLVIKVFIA
Target sequence (Q00987 whole entry, looked up): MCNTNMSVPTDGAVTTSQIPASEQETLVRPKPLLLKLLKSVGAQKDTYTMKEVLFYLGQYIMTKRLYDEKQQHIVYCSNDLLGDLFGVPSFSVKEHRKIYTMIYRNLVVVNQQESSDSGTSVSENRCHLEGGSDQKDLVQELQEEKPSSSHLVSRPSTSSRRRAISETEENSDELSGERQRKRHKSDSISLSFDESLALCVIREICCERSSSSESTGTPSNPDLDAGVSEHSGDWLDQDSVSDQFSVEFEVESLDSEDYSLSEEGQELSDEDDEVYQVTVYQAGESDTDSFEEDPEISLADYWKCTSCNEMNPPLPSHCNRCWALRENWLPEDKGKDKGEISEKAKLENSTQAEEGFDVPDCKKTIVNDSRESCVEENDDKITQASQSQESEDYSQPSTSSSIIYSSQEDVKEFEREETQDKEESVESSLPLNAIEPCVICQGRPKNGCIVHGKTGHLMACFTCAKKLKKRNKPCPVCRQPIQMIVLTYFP
aSyn 5UTR inh – MLPCN primary screen, SNCA 5' untranslated region | alpha-synuclein 5'UTR reporter, inhibitor activity | inhibition, % (tested at 7.5 µM) | hit rate 0.82% among 300,000; in the data active = inhibition above about 60%; inconclusive = no clear call, values can overlap the other calls;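 also: H4 neuroglioblastoma cells stably carrying SNCA 5'UTR luciferase fusion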
CSC inhib – blocks cancer stem cells; hit rate 1.1% among 300,000; cancer stem cell-like cells viability, luminescence; inhibition, % at 7.5 µM; in the data active = inhibition above about 75%; inconclusive = no clear call, values can overlap the other calls; tested in HMLE shEcad cells
Bfl-1 A1 inh – inhibitors of the anti-apoptotic protein A1, read as caspase activation | MEF A1-2A-BIM cells, Caspase-Glo 3/7 luminescence, 3 h; percent of clofoctol response, vehicle zero | caspase activation, % (test concentration not listed) | hit rate 0.066% among 330,000 | AID 2462;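 active = over half of replicate activation scores above 10%, or exactly half above 10 with the replicate mean above 10; inconclusive = replicate mean below 10 yet half the replicates above 10; inactive = over half of replicates below 10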
Beta cell apopt – blocks beta cell apoptosis; INS-1E cytokine-induced death, ATP luminescence, 48 h; percent of positive-control rescue, neutral wells zero; protection from apoptosis, % (test concentration not listed); hit rate 0.8% among 300,000; AID 435005;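 active = Every replicate reaches about 75%, or at least half do and their mean reaches it too, limit read from the data; inconclusive = At least half of replicates reach the limit but their mean does not; inactive = Under half of replicates reach the limit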;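 also: higher means more ATP so stronger rescue from cytokine killing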
Each line names hits and unclear results; the compound was inactive in the other large screens. Hits are enriched below; roughly 4.1% of the tested compounds scored in any of these assays.

COc1cccc(OCC(=O)NNC(=O)C(=O)Nc2cccc(C)c2)c1	none (no result: CSC inhib)
Cc1ccc(NC(=O)COc2ccc(N(C)C(=O)C(C)(C)C)cc2)cc1S(=O)(=O)N1CCCCC1	Beta cell apopt 114.6 (no result: aSyn 5UTR inh)
CC(C)(C)OC(=O)C[C@@H]1C/C=C\C[C@H](CC(=O)NCCO)C(=O)N2CCC[C@@H]2COC1=O	none (no result: aSyn 5UTR inh)
C[C@H]1[C@H](C)CC[C@]2(C)CC[C@]3(C)C(=CC[C@@H]4[C@@]5(C)CC[C@@H](O)[C@](C)(C(=O)O)[C@@H]5CC[C@]43C)[C@H]12	CSC inhib 76.5 (no result: Mdm2-MdmX inh)
Cc1ccc(-c2nn3c(C)nnc3c3ccccc23)cc1S(=O)(=O)NCc1ccccc1	none
Cc1cccn2c(=O)c3cc(C(=O)NC4CCCC4)c(=N)n(CCc4ccccc4)c3nc12	none
OC(COc1ccc2ccccc2c1Br)Cn1cnc(-c2ccccc2)c1 (stereo not drawn)	CSC inhib 101
C[C@@H]1Cc2c(O)c(O)cc(O)c2C(=O)O1	none (no result: Beta cell apopt)
Cc1ccc2[nH]cc(C(=O)CN3CCN(C)CC3)c2c1	none (no result: CSC inhib)
CC(C)c1cc(-c2cc(-c3ccccc3)on2)nc(NC2CCCC2)n1	CSC inhib 85
CC(=O)c1ccccc1C(=O)N1CCC(n2nccc2NC(=O)C2CC2)CC1	none
CC(C(N)=O)N1C(=O)NC2(CCCc3ccccc32)C1=O (stereo not drawn)	none
COc1ccc(-c2ccc(OC)c([C@H]3[C@H]4C=CC[C@@H](C)[C@@H]4C(=O)N3Cc3ccccc3)c2)cc1C	none
Cc1[nH]n(-c2ccccc2)c(=O)c1N=Nc1ccc(C(N)=O)cc1	none
Cc1cccc(NC(=O)CSCC(=O)Nc2sccc2C#N)c1	none (no result: Beta cell apopt)
CC(C)OC(=O)/C(C#N)=C/c1cn(Cc2ccccc2)c2ccccc12	aSyn 5UTR inh 75
CCCCNc1c(-c2ccc(SC3CCCCC3)cc2)nc2ccccn12	CSC inhib 82, Beta cell apopt inconclusive
Nc1[nH]n(-c2ccccc2)c(=O)c1N=Nc1ccc2c(c1)OCO2	CSC inhib 112.9
CCCCCCSc1ccc([C@H]2N[C@@](Cc3ccccc3)(C(=O)OC)[C@H]3C(=O)N(C)C(=O)[C@@H]23)cc1	Beta cell apopt 99
O=C(Nc1ccc(C(=O)Nc2ccccc2Cl)cc1)c1cccnc1	Beta cell apopt 99 (no result: aSyn 5UTR inh)
Cc1ccc(N2C(=O)c3ccccc3C2=O)cc1	none
O=[N+]([O-])c1cccc(NC(=S)Nc2nc(-c3ccc(Cl)cc3Cl)cs2)c1	aSyn 5UTR inh 73, CSC inhib 93 (no result: Mdm2-MdmX inh)
Cc1cc(NC(=O)CCCN2C(=O)/C(=C/c3cccs3)SC2=S)no1	none
Cc1cc(C)c2nc(Cl)c(C3NC(=O)c4ccccc4N3)cc2c1 (stereo not drawn)	none
CCCc1ccc(-c2ccc(F)c(N)c2)nc1	aSyn 5UTR inh 99
CCSc1ccc(NC(=O)c2cccnc2)cc1	Beta cell apopt 104
COC(=O)C1=C(C)N(Cc2ccccc2)C(=NCC(C)C)N[C@H]1c1ccccc1	none
COc1cccc(CNC(=O)Cn2ccc3cc(S(=O)(=O)N4CCCCCC4)ccc32)c1	none
CCOc1ccc(OCCC(=O)OCC(=O)NCc2ccccc2)cc1	none (no result: CSC inhib)
CCCCn1c(SCC(N)=O)nc2sc3c(c2c1=O)CCC3	CSC inhib 98.7
COc1cccc(CNC(=O)c2nnn(CC(=O)Nc3ccc(Br)cc3)c2N)c1	aSyn 5UTR inh 86.0
COc1ccc(-c2sc3ccccc3c2-c2ccc(O)cc2)cc1	CSC inhib 107 (no result: aSyn 5UTR inh)
Cn1nc(-c2ccc(Cl)cc2)c2cc(C(=O)NCC3CCCO3)sc21 (stereo not drawn)	none
COc1ccc(/C=N/NC(=S)Nc2ccccc2[N+](=O)[O-])cc1O	CSC inhib 89 (no result: Mdm2-MdmX inh)
O=C(N/N=C/c1ccc(O)cc1)c1cc(-c2ccc3c(c2)OCO3)n[nH]1	CSC inhib 127
CCOc1ccc(C(=O)NC(=S)Nc2cccc(S(=O)(=O)NC3=NCCC3)c2)cc1	aSyn 5UTR inh 111
CCOC(=O)c1ccc(NC(=O)c2cc3c(C)nn(-c4ccccc4Cl)c3s2)s1	none
COc1ccc(CC(=O)Nc2cccc(S(=O)(=O)N3CCCCCC3)c2)cc1OC	Beta cell apopt 86.7 (no result: Mdm2-MdmX inh)
Cc1ccc(NC2=C/C(=N/S(=O)(=O)c3cccs3)c3ccccc3C2=O)cc1C	Beta cell apopt 80.4 (no result: Mdm2-MdmX inh)
COc1cc(/C=C2/CC/C(=C/c3ccc(O)c(OC)c3)C2=O)ccc1O	none
COCCn1c(Cc2ccccc2)nnc1SCC(=O)Nc1oc(C)c2c(C)n[nH]c(=O)c12	none
COc1ccc(/C=N/NC(=O)c2cc(C34CC5CC(CC(C5)C3)C4)[nH]n2)cc1OC	none
Cc1cc(N/N=C/c2ccc(F)cc2)nc(-n2nc(C)cc2C)n1	Beta cell apopt 110
COCC1CCCN(C(=O)c2ccc3nc(Cc4cccc(Cl)c4)oc3c2)C1 (stereo not drawn)	none
Cc1ccccc1CNc1ccc(C(CC(N)=O)NC(=O)c2ccc(Br)cc2)cc1[N+](=O)[O-] (stereo not drawn)	CSC inhib 111, Beta cell apopt 91
O=C(COC(=O)COc1ccc(Br)cc1)NNC(=O)c1ccccc1	none (no result: aSyn 5UTR inh)
O=C(/C=C/Sc1ccccc1)c1ccc(Cl)cc1	CSC inhib 102
Oc1cccc(/C=N/N(Cc2ccccc2)c2ccccc2)c1	CSC inhib 87
O=C(CSc1n[nH]c(-c2ccccn2)n1)Nc1ccc(Cl)cc1	aSyn 5UTR inh 74
CCN(CC(=O)Nc1c(F)cccc1F)C(=O)C1CCN(c2ncnc3sc(C)c(C)c23)CC1	none
COc1cc(-c2csc(N3CCOCC3)n2)cc(OC)c1OC	none
O=C(Nc1ccccc1)c1nnsc1S(=O)c1ccc(Cl)cc1 (stereo not drawn)	CSC inhib 106
O=C(Nc1ccccc1)Nc1ccc(O)c2ccccc12	CSC inhib 97.5
CCc1ccc([C@@H]2CC=C(C(=O)O)[C@H](c3ccc(Cl)cc3)N2S(=O)(=O)c2ccc(C)cc2)cc1	CSC inhib 79 (no result: aSyn 5UTR inh)
Cc1nc2ccc(NC(=O)c3cc(S(=O)(=O)N(C)c4ccccc4)ccc3Cl)cc2s1	Beta cell apopt 79.7 (no result: Mdm2-MdmX inh)
Cc1nn(CC(=O)NCC(C)c2ccccc2)c(=O)c2cccn12 (stereo not drawn)	none
Cc1cc2nc3ccc(=[N+](C)C)cc-3sc2cc1N	aSyn 5UTR inh 91.2 (no result: Mdm2-MdmX inh, CSC inhib, Bfl-1 A1 inh, Beta cell apopt)
COc1ccc(CN2C(=O)COc3ccccc32)cc1	Bfl-1 A1 inh inconclusive
CCOc1ccc(Nc2cc(C)nc(-n3nc(C)cc3C)n2)cc1	aSyn 5UTR inh 63, Beta cell apopt 91
COc1ccc(C(=O)COC(=O)C(CCSC)NC(=O)COc2ccccc2)cc1 (stereo not drawn)	none (no result: CSC inhib)
COc1ccc(-c2cc([C@H]3[C@H]4C=CC[C@@H](C)[C@@H]4C(=O)N3Cc3ccccc3)ccc2F)cc1	CSC inhib 77.4
CCCN(c1ccccc1C(=O)O)S(=O)(=O)c1ccc2c(c1)n(C)c(=O)n2C	none
CCc1nc2ccc(C(=O)NCCCN3CCN(c4ccccc4F)CC3)cc2nc1CC	none
CC1=CC(C)(C)N(S(=O)(=O)c2ccc(F)cc2)c2ccc(C)cc21	CSC inhib 87
Cc1nc(SCc2cccnc2)[nH]c(=O)c1C	none
CCOC(=O)c1cnc(-n2nc(C)cc2C)nc1Nc1ccc(OC)cc1	none
COCC(=O)N1CCC(n2nccc2NC(=O)CCOc2ccccc2)CC1	none
Cc1ccc(N(CC(O)CN2CCCCC2)S(=O)(=O)c2ccc(C)cc2)cc1 (stereo not drawn)	none
CC(C)c1c(C(=O)N/N=C/c2ccc(C(F)(F)F)cc2)nnn1-c1nonc1N	none
C[C@@H](NC(=O)c1[nH]cnc1C(=O)Nc1nccs1)c1ccccc1	none (no result: aSyn 5UTR inh)
O=C(COc1ccccc1)Nc1cccc(-c2nc3cc4ccccc4cc3[nH]2)c1	CSC inhib 88
